Source: PubChem BioAssay
Compounds with a hit are over-represented: about 3.1% of the library has one in this group of screens.
VDR inh: Inhibitors of the vitamin D receptor (VDR): qHTS; VDR-SRC2-3 peptide fluorescence polarization, 2 h; hit rate 0.93% among 400,000; Vitamin D3 receptor (Homo sapiens), P11473; Potency, µM, for the others: max response, negative = inhibition, usual class: inhibitors; note: potency is the fitted concentration of half-maximal effect; % is set by controls: 0 for no effect and ±100 for the full control effect
Target sequence (P11473 whole entry, looked up): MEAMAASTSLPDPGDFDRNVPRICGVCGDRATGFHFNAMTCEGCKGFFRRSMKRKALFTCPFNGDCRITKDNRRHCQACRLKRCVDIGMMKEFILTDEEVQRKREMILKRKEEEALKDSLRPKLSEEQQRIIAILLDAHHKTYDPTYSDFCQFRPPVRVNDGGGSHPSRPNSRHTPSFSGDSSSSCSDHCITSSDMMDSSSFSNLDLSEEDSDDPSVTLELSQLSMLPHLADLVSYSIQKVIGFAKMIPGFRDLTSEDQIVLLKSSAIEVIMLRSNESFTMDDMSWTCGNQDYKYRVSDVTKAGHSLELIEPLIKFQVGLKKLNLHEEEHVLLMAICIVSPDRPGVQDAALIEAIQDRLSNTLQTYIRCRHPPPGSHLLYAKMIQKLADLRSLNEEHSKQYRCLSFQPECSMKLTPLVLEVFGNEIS
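After 23 nl compound addition and a short centrifugation, plates sat for 2 hours at ambient temperature; polarization of fluorescence then indicated loss of VDR binding to peptide SRC2-3.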
PLK1 PBD inh: qHTS for Inhibitors of PLK1-PDB (polo-like kinase 1 - polo-box domain): Primary Screen; hit rate 2.8% among 360,000; Potency, µM, for the others: max response, negative = inhibition, actives largely listed as inhibitors; Serine/threonine-protein kinase PLK1 (Homo sapiens), P53350; AID 720504, 2013; Plk1 PBD binding of FITC phosphopeptide, fluorescence polarization; note: potency is the fitted concentration of half-maximal effect; series mostly up to about 57 µM; % is set by controls: 0 for no effect and ±100 for the full control effect; nearly all actives have a fitted effect of over 65% in size
TSHR antagonist: Antagonists of the Thyroid Stimulating Hormone Receptor: HTS campaign | hit rate 0.2% among 330,000 | TSHR-expressing cells, TSH-stimulated cAMP HTRF, 2 h; stronger effect = lower value | activity change, negative = inhibition, % at 11.5 µM;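 active = activity change below a set negative limit, meaning inhibition stronger than a set level, cut at about -70% in these data; inconclusive = activity change between two set negative limits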; note: % is set by controls: 0 for no effect and ±100 for the full control effect
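Antagonism was scored as loss of TSH-driven cAMP in TSHR cells, stimulated with 4nM TSH (EC80) for 2 hours at 37 deg C and detected by homogeneous HTRF competition immunoassay.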
TSG101-PTAP inh: qHTS Assay for Iinhibitors of HIV-1 Budding by Blocking the Interaction of PTAP/TSG101 | Tumor susceptibility gene 101 protein (Homo sapiens), Q99816 | Fluorescence polarization, FITC-PTAP peptide / Tsg101 binding | Potency, µM (highest dose often 115 µM), for inactives: at the top dose activity change, negative = inhibition, actives largely listed as inhibitors | 340,000 tested, under 10 active; active = well fitted inhibition curve with a large enough effect in the main read-out, with a control signal flat, not every such curve was filed as active; inconclusive = small, poorly fitted or top-dose-only effect, or effect the other way, or a change in a side signal; inactive = no such curve, though single readings can be large or run the other way; note: potency is the fitted concentration of half-maximal effect; % of control where 0% means no effect
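Steps: Tsg101 binding domain dispensed (10 uM final), compounds pinned in DMSO, FITC-labeled PTAP-motif peptide added (50 nM final); after 20 min binding at room temperature, polarization measured.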
uPA generation: qHTS for Inhibitors of Cell Surface uPA Generation; cell surface uPA generation assay, qHTS; Potency, µM (doses to about 38.3 µM), for the others: at the highest dose activity change, negative = inhibition, actives largely listed as inhibitors; hit rate 0.31% among 330,000; AID 540303, 2011; active = well fitted inhibition curve with a large enough effect; inconclusive = small, poorly fitted or top-dose-only effect; inactive = no such curve, though single readings can be large or run the other way; tested in mouse RAW 264.7 cells; note: potency is the fitted concentration of half-maximal effect; % is set by controls: 0 for no effect and ±100 for the full control effect; nearly all actives have a fitted effect of over 55% in size
Numbers without * were called inactive. Unless noted, calls come from the whole dose curve; as a rule, active = well fitted curve in the direction sought with a large enough effect; inconclusive = small, poorly fitted or top-dose-only effect, or another doubt; inactive = no such curve, though single readings can be large; an effect the other way counts as inactive or inconclusive.

What do the screens show for `Cc1cn([C@H]2C[C@H](O)[C@@H](CNCc3cccn3-c3ccncc3)O2)c(=O)[nH]c1=O`?
PLK1 PBD inh: 1.06µM*

What do the screens show for `COc1ccc(-c2noc3c2-c2nc(C(C)C)sc2CC3)cc1`?
VDR inh: -11.7%; PLK1 PBD inh: inconclusive; TSG101-PTAP inh: -1.2%; uPA generation: 8.5%

How did CC(=O)c1cccc(NC(=O)Nc2ccccc2)c1 do in these assays?
VDR inh: 14.7%; PLK1 PBD inh: -0.8%; TSHR antagonist: 6.9; TSG101-PTAP inh: -5.3%; uPA generation: 0.1%

Results for O=C1OC(c2cccs2)=N/C1=C\c1ccc(-c2ccccc2Cl)o1 ?
VDR inh: 8.2%; PLK1 PBD inh: -13.3%; TSHR antagonist: -3.9; TSG101-PTAP inh: inconclusive

How did c1ccc(SCCc2ccncc2)cc1 do in these assays?
VDR inh: 0.9%; PLK1 PBD inh: 21.2µM*; TSHR antagonist: -6.6; TSG101-PTAP inh: -7.2%; uPA generation: -0.2%

How did COc1ccccc1NS(=O)(=O)c1cc(NC(=O)c2ccc(NC(C)=O)cc2)ccc1N1CCOCC1 do in these assays?
VDR inh: inconclusive; PLK1 PBD inh: 26.7µM*; TSG101-PTAP inh: -0.2%; uPA generation: -0.4%

Results for Cc1c(OCc2ccc(C(=O)O)cc2)ccc2c(-c3ccccc3)cc(=O)oc12 ?
VDR inh: 79.4µM*; PLK1 PBD inh: inconclusive; TSHR antagonist: -20.5; TSG101-PTAP inh: -4.1%; uPA generation: inconclusive

Results for O=C(Nc1ccccc1C(F)(F)F)C1CCN(S(=O)(=O)c2ccccc2)CC1 ?
VDR inh: -3.5%

What do the screens show for `CCOC(=O)c1c(-c2ccccc2)csc1NC(=O)COc1ccc2c(C)cc(=O)oc2c1`?
VDR inh: -17.4%; PLK1 PBD inh: 26.7µM*; TSHR antagonist: 5.1; TSG101-PTAP inh: 0.0%; uPA generation: 5.1%

Results for Cc1ccc(NC(=O)Cn2sc3nc(C)cc(C)c3c2=O)c(Cl)c1 ?
VDR inh: inconclusive; PLK1 PBD inh: 1.5µM*; TSHR antagonist: -9.1; TSG101-PTAP inh: -0.5%; uPA generation: 4.6%

Results for COc1cccc(CNC(=O)CCNS(=O)(=O)c2ccc(Br)s2)c1 ?
VDR inh: inconclusive; PLK1 PBD inh: 26.7µM*; TSHR antagonist: 14.9; TSG101-PTAP inh: 0.4%

How did CC1(C)CC(=O)C=C(OC(=O)c2ccc(Cl)cc2)C1 do in these assays?
VDR inh: 16.2%; PLK1 PBD inh: 11.9µM*; TSHR antagonist: -6.6; TSG101-PTAP inh: -1.1%; uPA generation: 5.7%

Results for C=CC(C1=CC(=O)C=CC1=O)c1ccccc1 (centres undefined) ?
VDR inh: 35.5µM*

Results for CCc1ccc(-c2nc3c(c(SCc4ccccc4)n2)Cc2c(CO)cnc(C)c2O3)cc1 ?
VDR inh: -4.0%

Results for CN(C)CCCNC(=O)C[C@H]1C[C@H](C(=O)N2CCCCC2)[C@@]2(CCc3ccccc3)c3[nH]c4cc(-c5ccco5)ccc4c3CCN2C1=O ?
VDR inh: 8.0%; PLK1 PBD inh: -10.4%; TSHR antagonist: 6.1; TSG101-PTAP inh: -0.9%; uPA generation: -13.4%

Results for COc1ccc(CN(C)C(=O)Cn2cnc3c(NCc4ccccc4)ncnc32)cc1OC ?
VDR inh: 8.7%; PLK1 PBD inh: -5.1%; TSHR antagonist: 26.1; TSG101-PTAP inh: 0.5%; uPA generation: -1.2%

Results for CCCCCC(=O)NNC(=S)NC(=O)c1ccc([N+](=O)[O-])cc1 ?
VDR inh: inconclusive; PLK1 PBD inh: 10.6µM*; TSHR antagonist: 2.5; TSG101-PTAP inh: -2.4%; uPA generation: 3.8%

How did CC(=O)c1cc(CC=C(C)C)c(O)cc1O do in these assays?
VDR inh: 9.8%; PLK1 PBD inh: 29.9µM*; TSHR antagonist: 9.7; TSG101-PTAP inh: -3.5%; uPA generation: -4.6%

How did Cc1ccc(F)c(C2C3C=CCC(c4ccccc4)C3C(=O)N2Cc2ccccc2)c1 (centres undefined) do in these assays?
VDR inh: -11.6%
